According to ChEMBL document CHEMBL1961873, “Compounds: GSK PKIS; Assays: Nanosyn kinase panel” (2012):
Where “and” joins values, the source holds several entries; their conditions need not be identical. Equal values may be shown once.

Key:
[1] = test system: Tyrosine-protein kinase ABL1 (Homo sapiens), P00519 [T315I]; details: at 1 µM
[2] = test system: Tyrosine-protein kinase ABL1 (Homo sapiens), P00519 [Y253F]; details: at 0.1 µM
[3] = test system: Tyrosine-protein kinase ABL1 (Homo sapiens), P00519 [Y253F]; details: at 1 µM
[4] = molecular target: Tyrosine-protein kinase ABL1 (Homo sapiens) (UniProt P00519); details: at 0.1 µM
[5] = molecular target: Tyrosine-protein kinase ABL1 (Homo sapiens) (UniProt P00519); details: at 1 µM
[6] = molecular target: ALK tyrosine kinase receptor (Homo sapiens) (UniProt Q9UM73); details: at 0.1 µM
[7] = molecular target: ALK tyrosine kinase receptor (Homo sapiens) (UniProt Q9UM73); details: at 1 µM
[8] = molecular target: Tyrosine-protein kinase ABL2 (Homo sapiens) (UniProt P42684); details: at 0.1 µM
[9] = molecular target: Tyrosine-protein kinase ABL2 (Homo sapiens) (UniProt P42684); details: at 1 µM
[10] = molecular target: Tyrosine-protein kinase receptor UFO (Homo sapiens) (UniProt P30530); details: at 0.1 µM
[11] = molecular target: Tyrosine-protein kinase receptor UFO (Homo sapiens) (UniProt P30530); details: at 1 µM
[12] = molecular target: Tyrosine-protein kinase Blk (Homo sapiens) (UniProt P51451); details: at 0.1 µM
[13] = molecular target: Tyrosine-protein kinase Blk (Homo sapiens) (UniProt P51451); details: at 1 µM
[14] = molecular target: T1, Cytoplasmic tyrosine-protein kinase BMX (Homo sapiens) (UniProt P51813); details: at 0.1 µM
T1 sequence (whole entry): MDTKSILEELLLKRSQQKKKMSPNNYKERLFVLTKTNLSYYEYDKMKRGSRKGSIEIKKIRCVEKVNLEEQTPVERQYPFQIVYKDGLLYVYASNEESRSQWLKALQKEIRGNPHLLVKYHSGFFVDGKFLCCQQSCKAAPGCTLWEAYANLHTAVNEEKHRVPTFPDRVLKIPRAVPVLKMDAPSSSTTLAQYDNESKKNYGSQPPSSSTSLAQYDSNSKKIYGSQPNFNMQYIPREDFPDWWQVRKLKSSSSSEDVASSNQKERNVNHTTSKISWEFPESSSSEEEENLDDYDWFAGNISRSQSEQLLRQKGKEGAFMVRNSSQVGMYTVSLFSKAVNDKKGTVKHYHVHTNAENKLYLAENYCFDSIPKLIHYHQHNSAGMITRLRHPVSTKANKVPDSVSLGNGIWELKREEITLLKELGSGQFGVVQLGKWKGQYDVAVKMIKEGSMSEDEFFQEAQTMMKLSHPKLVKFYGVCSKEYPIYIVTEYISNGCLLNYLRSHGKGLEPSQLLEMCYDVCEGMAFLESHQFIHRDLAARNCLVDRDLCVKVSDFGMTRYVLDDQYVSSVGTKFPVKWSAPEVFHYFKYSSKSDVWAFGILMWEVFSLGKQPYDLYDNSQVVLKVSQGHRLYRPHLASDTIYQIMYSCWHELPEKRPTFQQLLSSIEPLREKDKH

[15] = molecular target: T1, Cytoplasmic tyrosine-protein kinase BMX (Homo sapiens); details: at 1 µM
[16] = molecular target: Protein-tyrosine kinase 6 (Homo sapiens) (UniProt Q13882); details: at 0.1 µM
[17] = molecular target: Protein-tyrosine kinase 6 (Homo sapiens) (UniProt Q13882); details: at 1 µM
[18] = molecular target: Tyrosine-protein kinase BTK (Homo sapiens) (UniProt Q06187); details: at 0.1 µM
[19] = molecular target: Tyrosine-protein kinase BTK (Homo sapiens) (UniProt Q06187); details: at 1 µM
[20] = molecular target: Tyrosine-protein kinase CSK (Homo sapiens) (UniProt P41240); details: at 0.1 µM;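 also: value given is the averaged percent inhibition of CSK kinase activity, from the GSK PKIS kinase inhibitor set screening panel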
Chain of Tyrosine-protein kinase CSK (Homo sapiens) (P41240 2-450 limits assumed): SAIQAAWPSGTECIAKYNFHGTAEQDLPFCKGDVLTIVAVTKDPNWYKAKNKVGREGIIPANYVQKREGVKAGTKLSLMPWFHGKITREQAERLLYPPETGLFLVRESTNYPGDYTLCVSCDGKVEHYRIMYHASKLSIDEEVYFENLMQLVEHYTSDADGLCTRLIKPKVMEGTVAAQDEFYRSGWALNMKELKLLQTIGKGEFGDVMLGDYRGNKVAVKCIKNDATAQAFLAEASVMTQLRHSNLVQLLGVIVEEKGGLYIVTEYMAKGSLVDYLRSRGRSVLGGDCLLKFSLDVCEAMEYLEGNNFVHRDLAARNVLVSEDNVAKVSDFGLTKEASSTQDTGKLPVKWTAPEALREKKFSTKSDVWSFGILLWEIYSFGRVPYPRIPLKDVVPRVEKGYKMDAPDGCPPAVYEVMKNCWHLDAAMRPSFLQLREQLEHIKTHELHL

Chain of Tyrosine-protein kinase Blk (Homo sapiens) (P51451 2-505 limits assumed): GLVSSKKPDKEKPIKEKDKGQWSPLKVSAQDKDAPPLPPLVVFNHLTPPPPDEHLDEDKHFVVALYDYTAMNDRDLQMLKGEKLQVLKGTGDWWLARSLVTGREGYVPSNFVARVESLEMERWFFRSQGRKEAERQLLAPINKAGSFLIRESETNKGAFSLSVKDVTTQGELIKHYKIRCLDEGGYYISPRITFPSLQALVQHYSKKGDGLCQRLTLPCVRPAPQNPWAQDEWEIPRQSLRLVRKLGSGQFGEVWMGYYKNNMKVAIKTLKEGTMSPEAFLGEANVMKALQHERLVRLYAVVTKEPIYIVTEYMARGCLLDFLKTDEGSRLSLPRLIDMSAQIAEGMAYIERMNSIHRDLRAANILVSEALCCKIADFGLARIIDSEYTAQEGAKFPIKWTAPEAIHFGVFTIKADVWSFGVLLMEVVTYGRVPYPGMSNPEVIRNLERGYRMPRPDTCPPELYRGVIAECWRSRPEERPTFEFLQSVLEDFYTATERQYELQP
Chain of ALK tyrosine kinase receptor (Homo sapiens) (Q9UM73 19-1620 limits assumed): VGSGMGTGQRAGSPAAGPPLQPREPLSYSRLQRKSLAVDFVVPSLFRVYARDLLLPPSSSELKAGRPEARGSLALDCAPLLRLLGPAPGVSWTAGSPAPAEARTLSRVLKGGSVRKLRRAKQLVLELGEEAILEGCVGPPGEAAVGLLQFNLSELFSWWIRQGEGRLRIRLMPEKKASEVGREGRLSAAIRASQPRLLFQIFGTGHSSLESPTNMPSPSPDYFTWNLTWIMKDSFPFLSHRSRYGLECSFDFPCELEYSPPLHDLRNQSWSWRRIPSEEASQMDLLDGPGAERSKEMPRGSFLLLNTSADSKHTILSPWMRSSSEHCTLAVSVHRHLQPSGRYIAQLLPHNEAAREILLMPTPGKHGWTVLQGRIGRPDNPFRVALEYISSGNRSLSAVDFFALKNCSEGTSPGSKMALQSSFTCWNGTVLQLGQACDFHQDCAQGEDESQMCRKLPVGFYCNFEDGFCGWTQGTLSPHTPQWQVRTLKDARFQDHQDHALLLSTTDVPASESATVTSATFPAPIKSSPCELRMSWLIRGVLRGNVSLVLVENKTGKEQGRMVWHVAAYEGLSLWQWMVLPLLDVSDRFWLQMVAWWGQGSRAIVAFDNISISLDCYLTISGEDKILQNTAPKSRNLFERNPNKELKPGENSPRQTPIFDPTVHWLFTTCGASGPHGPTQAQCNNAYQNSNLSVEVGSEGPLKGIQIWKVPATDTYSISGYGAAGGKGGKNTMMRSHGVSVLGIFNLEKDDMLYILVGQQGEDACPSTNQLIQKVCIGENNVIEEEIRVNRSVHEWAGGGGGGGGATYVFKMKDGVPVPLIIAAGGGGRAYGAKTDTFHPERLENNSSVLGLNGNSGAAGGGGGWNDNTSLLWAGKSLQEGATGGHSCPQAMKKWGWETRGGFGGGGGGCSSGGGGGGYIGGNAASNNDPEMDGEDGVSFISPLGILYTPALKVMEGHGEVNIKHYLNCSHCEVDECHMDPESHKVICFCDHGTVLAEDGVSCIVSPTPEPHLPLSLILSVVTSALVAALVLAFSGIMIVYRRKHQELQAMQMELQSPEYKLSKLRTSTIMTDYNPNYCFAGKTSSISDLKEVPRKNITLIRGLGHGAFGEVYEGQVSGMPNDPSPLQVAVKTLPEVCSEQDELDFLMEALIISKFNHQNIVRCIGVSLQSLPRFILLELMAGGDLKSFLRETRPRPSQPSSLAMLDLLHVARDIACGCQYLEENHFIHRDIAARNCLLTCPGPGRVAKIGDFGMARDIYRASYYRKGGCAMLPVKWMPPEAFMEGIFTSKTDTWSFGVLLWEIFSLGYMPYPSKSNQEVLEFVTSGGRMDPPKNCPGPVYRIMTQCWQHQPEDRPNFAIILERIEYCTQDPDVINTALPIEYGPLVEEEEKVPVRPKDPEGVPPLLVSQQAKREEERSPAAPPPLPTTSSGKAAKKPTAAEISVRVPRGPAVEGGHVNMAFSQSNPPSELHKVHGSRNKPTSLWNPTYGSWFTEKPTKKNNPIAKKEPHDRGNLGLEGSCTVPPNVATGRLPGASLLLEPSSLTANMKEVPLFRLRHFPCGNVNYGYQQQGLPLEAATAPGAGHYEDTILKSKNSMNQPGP
Chain of Tyrosine-protein kinase BTK (Homo sapiens) (Q06187 whole entry): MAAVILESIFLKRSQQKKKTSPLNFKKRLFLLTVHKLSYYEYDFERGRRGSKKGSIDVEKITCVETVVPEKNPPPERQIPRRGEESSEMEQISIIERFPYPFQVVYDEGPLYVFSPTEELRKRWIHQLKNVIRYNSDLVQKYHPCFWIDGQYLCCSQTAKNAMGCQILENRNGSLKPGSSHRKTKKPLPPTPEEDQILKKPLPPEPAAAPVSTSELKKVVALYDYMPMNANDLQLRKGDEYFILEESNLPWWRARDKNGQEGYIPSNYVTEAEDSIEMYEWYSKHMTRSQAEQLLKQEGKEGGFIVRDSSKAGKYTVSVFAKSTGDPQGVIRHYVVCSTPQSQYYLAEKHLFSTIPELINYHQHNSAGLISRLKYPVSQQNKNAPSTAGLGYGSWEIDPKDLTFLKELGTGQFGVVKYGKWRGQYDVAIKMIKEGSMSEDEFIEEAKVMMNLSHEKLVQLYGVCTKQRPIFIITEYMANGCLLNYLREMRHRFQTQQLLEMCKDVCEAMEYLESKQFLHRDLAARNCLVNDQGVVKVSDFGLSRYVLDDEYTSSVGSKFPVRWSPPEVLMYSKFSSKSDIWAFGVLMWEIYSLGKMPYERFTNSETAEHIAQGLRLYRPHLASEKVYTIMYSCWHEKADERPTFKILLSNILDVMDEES
Chain of Tyrosine-protein kinase ABL2 (Homo sapiens) (P42684 whole entry): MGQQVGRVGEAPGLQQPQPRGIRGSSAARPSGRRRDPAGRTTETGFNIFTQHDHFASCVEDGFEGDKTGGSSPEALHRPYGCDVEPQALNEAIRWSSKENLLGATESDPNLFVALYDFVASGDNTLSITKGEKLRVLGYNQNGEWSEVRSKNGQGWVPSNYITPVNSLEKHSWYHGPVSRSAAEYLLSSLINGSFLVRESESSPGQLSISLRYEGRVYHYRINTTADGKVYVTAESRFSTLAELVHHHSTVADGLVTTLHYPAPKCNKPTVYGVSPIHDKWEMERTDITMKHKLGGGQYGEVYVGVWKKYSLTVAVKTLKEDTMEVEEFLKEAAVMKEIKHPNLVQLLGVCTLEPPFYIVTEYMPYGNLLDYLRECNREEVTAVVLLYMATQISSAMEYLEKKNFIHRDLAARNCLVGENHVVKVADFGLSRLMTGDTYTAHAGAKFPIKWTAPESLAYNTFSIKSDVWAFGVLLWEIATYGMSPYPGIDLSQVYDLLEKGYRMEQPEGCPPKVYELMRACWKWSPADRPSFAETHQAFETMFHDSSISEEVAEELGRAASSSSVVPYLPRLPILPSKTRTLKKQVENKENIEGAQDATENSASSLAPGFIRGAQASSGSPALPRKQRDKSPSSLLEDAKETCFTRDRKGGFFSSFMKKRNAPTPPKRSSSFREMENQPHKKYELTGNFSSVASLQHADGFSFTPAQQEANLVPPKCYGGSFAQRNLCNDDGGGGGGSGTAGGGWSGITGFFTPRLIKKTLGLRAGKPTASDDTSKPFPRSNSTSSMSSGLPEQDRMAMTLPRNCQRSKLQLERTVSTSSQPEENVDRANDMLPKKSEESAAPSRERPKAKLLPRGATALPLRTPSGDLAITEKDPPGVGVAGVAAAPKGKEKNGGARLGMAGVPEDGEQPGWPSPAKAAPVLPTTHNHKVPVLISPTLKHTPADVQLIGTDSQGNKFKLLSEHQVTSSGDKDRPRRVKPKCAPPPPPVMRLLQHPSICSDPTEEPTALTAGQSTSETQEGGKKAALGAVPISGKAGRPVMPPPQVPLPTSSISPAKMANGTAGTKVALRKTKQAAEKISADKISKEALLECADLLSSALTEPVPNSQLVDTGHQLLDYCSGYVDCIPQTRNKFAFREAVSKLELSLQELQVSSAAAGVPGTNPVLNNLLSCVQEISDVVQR
Chain of Protein-tyrosine kinase 6 (Homo sapiens) (Q13882 whole entry, looked up): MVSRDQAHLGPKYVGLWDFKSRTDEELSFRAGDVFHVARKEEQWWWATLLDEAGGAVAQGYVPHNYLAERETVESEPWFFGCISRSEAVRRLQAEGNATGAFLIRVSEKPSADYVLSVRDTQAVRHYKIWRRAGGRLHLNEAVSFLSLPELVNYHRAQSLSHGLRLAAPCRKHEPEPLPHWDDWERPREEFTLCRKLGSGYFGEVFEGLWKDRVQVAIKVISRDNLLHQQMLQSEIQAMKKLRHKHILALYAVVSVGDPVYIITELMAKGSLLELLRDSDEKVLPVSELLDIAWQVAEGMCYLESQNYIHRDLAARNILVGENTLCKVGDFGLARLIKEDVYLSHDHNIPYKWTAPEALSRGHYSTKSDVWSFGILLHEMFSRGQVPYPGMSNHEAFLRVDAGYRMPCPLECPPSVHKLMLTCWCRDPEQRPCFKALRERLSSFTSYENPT

Row | Compound | inhibition [1] | inhibition [2] | inhibition [3] | inhibition [4] | inhibition [5] | inhibition [6] | inhibition [7] | inhibition [8] | inhibition [9] | inhibition [10] | inhibition [11] | inhibition [12] | inhibition [13] | inhibition [14] | inhibition [15] | inhibition [16] | inhibition [17] | inhibition [18] | inhibition [19] | inhibition [20]
1 | COc1cccc(Nc2nccc(-c3cnn4ncccc34)n2)c1 | 30% | 7.39% | 39.2% | 4.97% | 40.9% | 5.36% | 32.3% | 6.41% | 44.2% | -0.07% | 11.4% | 2.91% | 14% | 9.52% | 21.8% | 1.39% | 10.1% | 0.35% | 4.57% | 4.74%
2 | CCS(=O)(=O)c1ccc(OC)c(Nc2ncc(-c3cccc(F)c3)o2)c1 | 25.1% | 52.5% | 90.2% | 39.8% | 77.5% | 4.12% | 7.35% | 32.8% | 74.6% | -6.71% | -5.62% | 21.3% | 73.8% | 1.13% | 33% | 9.28% | 29.8% | 3.65% | 28.6% | 7.64%
3 | NC(=O)c1ccc2c(-c3ccnc(NCCCO)n3)c(-c3ccc(F)cc3)nn2c1 | 6.37% | 7.28% | 8.72% | 4.37% | 13.2% | 3.18% | 7.82% | 4.85% | 10.1% | -6.77% | 0.42% | 2.21% | 6.11% | 1.45% | 9.25% | 6.4% | 17.1% | 0.41% | 0.35% | 6.17%
4 | O=C(Nc1n[nH]c2nnc(-c3cccnc3)cc12)C1CC1 | 3.43% | 0.48% | 3.53% | 3.47% | 6.91% | 0.19% | 1.54% | 0.77% | 3.61% | 0.08% | 1.65% | 0.58% | 2.68% | -0.2% | 0.81% | -0.91% | -0.57% | 0.26% | -0.1% | -1.49%
5 | Cc1nnc(-c2cccc(-c3ccc(C(=O)NCC4CC4)cc3)c2)o1 | 5.17% | 2.61% | 4.27% | 5.41% | 9.95% | 3.15% | 5.21% | 3.81% | 9.01% | -9.15% | -8.4% | 3.6% | 1.41% | -0.51% | 5.89% | 6.64% | 7.36% | 0.03% | 1.05% | 7.99%
6 | COc1ccccc1-c1cc(/C=C2\C(=O)Nc3ncc(Br)cc32)cc(Br)c1O | 5.39% | 5.65% | 20% | 4.63% | 27.9% | 2.62% | 6.47% | 3.44% | 15.1% | -9.46% | -1.51% | 2.49% | 10.7% | 0.75% | 6.48% | 5.88% | 3.92% | 1.5% | 2.07% | 3.21%
7 | FC(F)(F)CNc1nccc(-c2cnn3ncccc23)n1 | 0.38% | 0.37% | 2.04% | 1.87% | 4% | 2.79% | 3.31% | 0.3% | 3.29% | -3.79% | -3.11% | 1.37% | 2.35% | 4.12% | 2.03% | -1.25% | 3.34% | 0.18% | 0.42% | 2.81%
8 | COc1cccc(-n2ncc3c(N/N=C/c4ccc(C(=O)NCCN(C)C)cc4)ncnc32)c1 | 95% | 93.3% | 94.5% | 81.7% | 83.1% | 3.26% | 8.56% | 73.3% | 82% | 3.3% | 40.9% | 18.1% | 73% | 9.47% | 46.3% | 9.98% | 53.4% | 1.25% | 1.98% | 3.74%
9 | COc1c(C(N)=O)cc(-c2ccc(Cl)cc2)cc1-c1ccc(S(N)(=O)=O)cc1 | 2.49% | 2.41% | 4.61% | 3.19% | 3.54% | 5.82% | 7.26% | 2.13% | 3.9% | -6.59% | -6.03% | 1.95% | 3.34% | 4.08% | 6.04% | 3.21% | 4.09% | -1.27% | -0.85% | 3.55%
10 | Nc1nccc(-c2c(-c3ccc(F)cc3)ncn2C2CCNCC2)n1 | 1.38% and 1.78% | -2.62% and 1.74% | 3.43% and 4.65% | -2.44% and 0.45% | 7.89% and 5.4% | -2.83% and 0.4% | -1.85% and 1.82% | -2.01% and -0.73% | 3% and 19.3% | 3.6% and 1.09% | 8.06% and 1.45% | -1.45% and 0.8% | -0.17% and 2.22% | 1.14% and -5.53% | -1.15% and 0.2% | -3.88% and 1.44% | 2.01% and 4.41% | -0.49% and -0.93% | -0.59% and 0.22% | -4.42% and 4.09%
